A selection: hits, their analogues and other compounds. The true share with any hit is near 2.1%.
STK33 inh: human STK33 kinase inhibition; AID 2322; inhibition, % at 12.5 µM; 27,000 compounds, 0.44% hits; ADP-Glo luminescence, MBP substrate; in the data active = inhibition above about 20%
Target sequence (Q9BYT3 whole entry, looked up): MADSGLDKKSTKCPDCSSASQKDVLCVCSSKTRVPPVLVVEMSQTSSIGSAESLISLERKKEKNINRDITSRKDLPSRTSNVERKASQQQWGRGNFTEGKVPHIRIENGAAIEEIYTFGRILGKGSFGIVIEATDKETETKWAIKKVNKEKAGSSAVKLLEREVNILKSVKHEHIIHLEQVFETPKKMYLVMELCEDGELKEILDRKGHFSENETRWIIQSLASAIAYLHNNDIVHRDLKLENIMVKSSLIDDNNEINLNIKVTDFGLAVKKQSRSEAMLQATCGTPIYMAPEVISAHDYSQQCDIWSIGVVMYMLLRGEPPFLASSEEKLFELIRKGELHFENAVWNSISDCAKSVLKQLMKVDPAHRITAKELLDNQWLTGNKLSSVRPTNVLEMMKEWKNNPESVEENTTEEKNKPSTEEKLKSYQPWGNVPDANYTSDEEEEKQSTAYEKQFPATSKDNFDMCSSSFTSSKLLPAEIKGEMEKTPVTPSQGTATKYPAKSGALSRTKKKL
p53 PUMA act: re-activators of the mutant p53 pathway. SW480 PUMA-promoter luciferase, p53 mutant reactivation. activation, % at 9.98 µM. 28,000 compounds, 1.5% hits. AID 624151; in the data active = activation above about 52%
ID4 SMM: binders of human ID4 protein; small molecule microarray, Flag-ID4 binding, fluorescence F/B; P47928; 31,000 compounds, 1.2% hits; calls only; call rule not given here;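 also: a binder raises fluorescence above local background on the spot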
A number is an active result; i = inactive; nt = no result given; + = active, no number.

SMILES | STK33 inh | p53 PUMA act | ID4 SMM
Cc1ccc(NC(=O)COc2ccc(Cl)c(C)c2)c([N+](=O)[O-])c1 | i | 59 | i
Cc1ccc(NS(=O)(=O)c2cc(C(=O)Nc3ccccc3C(=O)N3CCCC3)ccc2C)c(C)c1 | i | i | i
O=C(C1=C[C@@H](c2csc3ccccc23)C[C@@H](OCc2ccc(CO)cc2)O1)N1CCCCC1 | i | nt | i
O=C(NCCN1CCOCC1)c1cc(-n2cnnc2)ccc1Cl | i | i | i
COc1ccc(NCC(O)Cn2ccc3ccccc32)cc1 (stereo not drawn) | i | i | i
Cc1ccc(N2CC(C(=O)Nc3ccc(S(=O)(=O)NCC4CCCO4)cc3)CC2=O)cc1 (stereo not drawn) | i | i | +
CCOc1c(OC)cccc1C1C(C(=O)Nc2ccccc2OC)=C(C)Nc2ncnn21 (stereo not drawn) | i | i | i
OCc1c[nH]c2ccccc12 | i | i | i
Cc1ccc2oc(-c3ccc(C)c(NC(=O)COc4ccc(Br)cc4)c3)nc2c1 | i | 65 | i
CC(Sc1nnc(-c2ccc(Br)cc2)n1-c1ccccc1)C(=O)O (stereo not drawn) | i | i | i
Cn1c(SCC(=O)Nc2sc3c(c2C#N)CCCC3)nnc1-c1ccc(Br)cc1 | i | i | i
O=C(Nc1ccccc1[N+](=O)[O-])c1cccc(S(=O)(=O)N2CCOCC2)c1 | i | i | i
C[C@H]1CN([C@@H](C)CO)C(=O)c2cc(C3=CCCCC3)cnc2O[C@H]1CN(C)S(=O)(=O)c1cn(C)cn1 | nt | i | +
Cc1ccccc1NC(=O)c1ccc(C)c(S(=O)(=O)Nc2cc([N+](=O)[O-])ccc2C)c1 | i | i | +
COc1ccc(-n2c(SCC(=O)Nc3cc(NC(C)=O)ccc3OC)nc3ccccc3c2=O)cc1 | i | i | i
Cc1c(Cl)c(C)c(Cl)c(OCC(=O)Nc2ccccc2N2CCOCC2)c1Cl | i | i | i
CO[C@@H]1CN(C)C(=O)c2ccc(NC(C)=O)cc2OC[C@@H](C)N(CCc2ccccc2)C[C@H]1C | nt | nt | +
O=C(CC1(O)C(=O)N(Cc2ccc(Cl)cc2)c2ccc(Cl)cc21)c1ccccn1 (stereo not drawn) | i | i | i
O=C1c2ccccc2S(=O)(=O)N1CC(O)Cn1ccc2ccccc21 (stereo not drawn) | i | i | +
O=C(CSc1nnc(-c2ccc(Cl)cc2Cl)o1)Nc1ccc([N+](=O)[O-])cc1 | i | i | i
NC(=O)c1c(NC(=O)C(Cc2ccccc2)N2C(=O)c3ccccc3C2=O)sc2c1CCCC2 (stereo not drawn) | i | i | +
Cc1nnc(SCC(=O)Nc2ccc(Cl)cc2Cl)[nH]c1=O | i | i | i
O=C(CCN1C(=O)c2ccccc2S1(=O)=O)Nc1cccc(Cl)c1Cl | i | i | i
Cc1cc(C)n(CC(O)Cn2ccc3ccccc32)n1 (stereo not drawn) | i | i | +
Cc1ccc(C)c(S(=O)(=O)/N=C(\c2ccccc2)N(C)C)c1 | nt | i | i
SMILES | STK33 inh | p53 PUMA act | ID4 SMM
C[C@H]1CN([C@@H](C)CO)C(=O)c2cc(C3=CCCCC3)cnc2O[C@H]1CN(C)C(=O)Cc1ccncc1 | nt | i | nt
O=C(O)c1ccccc1Nc1nc(N2CCOCC2)nc(N2CCOCC2)n1 | i | 55.8 | i
CC(C)Oc1ccc2c(=O)c3cc(C(=O)O)ccc3oc2c1 | nt | 71 | i
Cc1nnc(SCC(=O)n2c3c(c4ccccc42)CC(C)CC3)s1 (stereo not drawn) | i | i | i
Cc1cc2nc(-c3cccc(NC(=O)COc4ccc(Br)cc4)c3C)oc2cc1C | i | i | i
CC(=O)Nc1ccc(NC(=O)CNS(=O)(=O)c2c(C)cc(C)cc2C)cc1 | i | i | +
Cc1cc(C(=O)NCc2ccco2)no1 | i | i | i
C=CCN(C(=O)c1cc2cc3cc(OC)ccc3nc2s1)c1ccccc1 | nt | i | i
CN(C)C(=O)[C@]1(Cc2ccccc2)N=C(c2ccc(OCCCO)cc2)O[C@@H]1c1ccccc1 | i | nt | nt
O=c1cc(-c2ccc(O)c(O)c2)oc2cc(O)cc(O)c12 | 78 | nt | nt
CC(=O)Nc1ccccc1NC(=O)COc1ccc(Cl)cc1Cl | i | i | i
CC(C)(C)c1ccc(OCC(=O)Nc2ccccc2C(N)=O)c(Br)c1 | i | 85 | i
CCNC(=O)c1c(NC(=O)COc2cccc3ccccc23)sc2c1CCCC2 | i | i | i
COc1ccc([N+](=O)[O-])cc1NC(=O)CN(c1ccc(Br)c(C)c1)S(C)(=O)=O | i | i | i
CC(=O)Nc1ccc(C(=O)Nc2ccc(OCC(=O)O)cc2)cc1 | i | i | i
C/C=C(\C)C(=O)O[C@H]1[C@H](OC(C)=O)[C@@]2(CO)C(CC1(C)C)C1=CCC3[C@@]4(C)CC[C@H](O[C@@H]5O[C@H](C(=O)O)[C@@H](O)[C@H](O[C@@H]6O[C@H](CO)[C@H](O)[C@H](O)[C@H]6O[C@@H]6O[C@@H](C)[C@H](O)[C@@H](O)[C@H]6O)[C@H]5O[C@@H]5O[C@H](CO)[C@@H](O)[C@H](O)[C@H]5O)C(C)(C)C4CC[C@@]3(C)[C@]1(C)C[C@H]2O (stereo partly drawn) | i | i | nt
c1ccc(N=C2SC(=NC3CCCCC3)C3=C2CCCC3)cc1 | nt | i | i
Cn1c(SCC(=O)Nc2ccnc3ccccc23)nnc1-c1ccncc1 | i | i | +
COc1ccc2c(=O)c(CC(=O)O)coc2c1 | i | nt | i
O=C(O)CCCC(=O)Nc1ccc(Cl)c(Cl)c1 | i | i | i
O=c1c(-c2c(O)cc(O)c3c(=O)cc(-c4ccc(O)cc4)oc23)c(-c2ccc(O)cc2)oc2cc(O)cc(O)c12 | i | nt | nt
CNC[C@@H]1Oc2ncc(C3=CCCCC3)cc2C(=O)N([C@H](C)CO)C[C@@H]1C | nt | i | i
Cc1sc2nc(SCC(=O)NCC3CCCO3)n(-c3ccc(F)cc3)c(=O)c2c1C (stereo not drawn) | i | i | i
COc1cccc(NC(=O)C(C)N(c2ccc(Cl)cc2)S(C)(=O)=O)c1 (stereo not drawn) | i | i | i
CC(C)C12CC1C(C)(O[C@@H]1O[C@H](CO)[C@@H](O)[C@H](O)[C@H]1O)CC2=O (stereo partly drawn) | i | nt | i
